According to PubChem BioAssay AID1159580 (chemical genetic matrix, 2015):
The whole screen tested about 5,500 compounds, of which about 2,000 (36%) were called active. Roughly 18% stayed inconclusive and do not appear here. No stated cut-off is given here; in the data, active means normalized growth mostly below about 0.91 (no sharp cut-off); inconclusive means no clear call, values can overlap the other calls; inactive means mostly above about 0.92. The list shows a part of the results.

Experiment: chemical genetic growth profiling, strain panel (AID 1159580);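 further: tested at 20 µM; growth read once vehicle control cultures reached saturation at 30 °C; 1 = growth at the plate median or of vehicle wells; lower values mean less growth of the strain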
Conditions: growth OD

Measured: normalized growth

COP(=S)(OC)Oc1ccc([N+](=O)[O-])cc1
active: S. cerevisiae deletion strains, locus YOR270C, strain vph1, active compounds read low 0.658
inactive: S. cerevisiae deletion strains, locus YJR075W, strain HOC1, active compounds read low 0.993 | S. cerevisiae deletion strains, locus YKL009W, strain mrt4, active compounds read low 0.962 | S. cerevisiae deletion strains, locus YKL068W, active compounds read low 0.987 | S. cerevisiae deletion strains, locus YKL085W, strain MDH1 (second series), active compounds read low 0.978 | S. cerevisiae deletion strains, locus YKL085W, strain MDH1, active compounds read low 0.978 | S. cerevisiae deletion strains, locus YKL160W, strain elf1, active compounds read low 0.993 | S. cerevisiae deletion strains, locus YKL190W, strain CNB1, active compounds read low 0.975 | S. cerevisiae deletion strains, locus YKR001C, strain vps1, active compounds read low 0.982 | S. cerevisiae deletion strains, locus YKR026C, strain gcn3, active compounds read low 0.995 | S. cerevisiae deletion strains, locus YKR091W, strain srl3, active compounds read low 0.992 | S. cerevisiae deletion strains, locus YLL001W, strain dnm1, active compounds read low 0.995 | S. cerevisiae deletion strains, locus YLL026W, active compounds read low 0.993 | S. cerevisiae deletion strains, locus YLL041C, strain sdh2, active compounds read low 1 | S. cerevisiae deletion strains, locus YLR027C, strain aat2, active compounds read low 0.998 | S. cerevisiae deletion strains, locus YLR039C, strain RIC1, active compounds read low 0.877 | S. cerevisiae deletion strains, locus YLR058C, strain SHM2, active compounds read low 0.975 | S. cerevisiae deletion strains, locus YLR102C, strain apc9, active compounds read low 0.974 | S. cerevisiae deletion strains, locus YLR113W, strain HOG1, active compounds read low 0.916 | S. cerevisiae deletion strains, locus YLR221C, strain rsa3, active compounds read low 0.974 | S. cerevisiae deletion strains, locus YLR258W, strain gsy2, active compounds read low 0.99 | S. cerevisiae deletion strains, locus YLR262C, strain YPT6 (second series), active compounds read low 0.927 | S. cerevisiae deletion strains, locus YLR262C, strain YPT6, active compounds read low 0.915 | S. cerevisiae deletion strains, locus YLR268W, strain sec22, active compounds read low 0.993 | S. cerevisiae deletion strains, locus YLR320W, strain mms22, active compounds read low 0.944 | S. cerevisiae deletion strains, locus YLR330W, strain CHS5, active compounds read low 0.989 | S. cerevisiae deletion strains, locus YLR342W, strain FKS1 (second series), active compounds read low 0.998 | S. cerevisiae deletion strains, locus YLR342W, strain FKS1, active compounds read low 0.981 | S. cerevisiae deletion strains, locus YLR357W, strain rsc2, active compounds read low 1 | S. cerevisiae deletion strains, locus YLR370C, strain arc18, active compounds read low 0.991 | S. cerevisiae deletion strains, locus YLR371W, strain rom2, active compounds read low 0.975 | S. cerevisiae deletion strains, locus YLR384C, strain iki3, active compounds read low 0.971 | S. cerevisiae deletion strains, locus YLR418C, strain cdc73, active compounds read low 0.991 | S. cerevisiae deletion strains, locus YML016C, strain PPZ1, active compounds read low 0.951 | S. cerevisiae deletion strains, locus YML032C, strain rad52, active compounds read low 0.981 | S. cerevisiae deletion strains, locus YML120C, strain ndi1, active compounds read low 1 | S. cerevisiae deletion strains, locus YML124C, strain tub3, active compounds read low 0.99 | S. cerevisiae deletion strains, locus YMR058W, strain fet3, active compounds read low 1 | S. cerevisiae deletion strains, locus YMR078C, strain ctf18, active compounds read low 0.974 | S. cerevisiae deletion strains, locus YMR125W, strain sto1, active compounds read low 0.995 | S. cerevisiae deletion strains, locus YMR129W, active compounds read low 0.991 | S. cerevisiae deletion strains, locus YMR205C, strain PFK2, active compounds read low 0.97 | S. cerevisiae deletion strains, locus YMR223W, strain ubp8, active compounds read low 0.99 | S. cerevisiae deletion strains, locus YMR231W, strain pep5, active compounds read low 0.978 | S. cerevisiae deletion strains, locus YMR263W, strain SAP30, active compounds read low 0.985 | S. cerevisiae deletion strains, locus YMR307W, strain GAS1, active compounds read low 1.03 | S. cerevisiae deletion strains, locus YNL067W, strain RPL9B, active compounds read low 0.984 | S. cerevisiae deletion strains, locus YNL071W, strain lat1, active compounds read low 0.934 | S. cerevisiae deletion strains, locus YNL128W, strain TEP1, active compounds read low 0.96 | S. cerevisiae deletion strains, locus YNL153C, strain GIM3, active compounds read low 0.998 | S. cerevisiae deletion strains, locus YNL183C, strain NPR1, active compounds read low 0.954 | S. cerevisiae deletion strains, locus YNL209W, strain ssb2, active compounds read low 0.993 | S. cerevisiae deletion strains, locus YNL233W, strain BNI4, active compounds read low 0.977 | S. cerevisiae deletion strains, locus YNL248C, strain rpa49, active compounds read low 0.983 | S. cerevisiae deletion strains, locus YNL250W, strain rad50, active compounds read low 0.981 | S. cerevisiae deletion strains, locus YNL271C, strain bni1, active compounds read low 0.98 | S. cerevisiae deletion strains, locus YNL298W, strain CLA4, active compounds read low 0.977 | S. cerevisiae deletion strains, locus YNL307C, strain MCK1, active compounds read low 0.984 | S. cerevisiae deletion strains, locus YNL322C, strain KRE1 (second series), active compounds read low 0.99 | S. cerevisiae deletion strains, locus YNL322C, strain KRE1, active compounds read low 0.986 | S. cerevisiae deletion strains, locus YNR049C, strain mso1, active compounds read low 1.01 | S. cerevisiae deletion strains, locus YNR052C, strain pop2, active compounds read low 0.984 | S. cerevisiae deletion strains, locus YOL006C, strain TOP1, active compounds read low 0.885 | S. cerevisiae deletion strains, locus YOL012C, strain htz1 1.15 | S. cerevisiae deletion strains, locus YOL147C, strain pex11, active compounds read low 0.994 | S. cerevisiae deletion strains, locus YOR001W, strain rrp6, active compounds read low 1 | S. cerevisiae deletion strains, locus YOR061W, strain CKA2, active compounds read low 0.964 | S. cerevisiae deletion strains, locus YOR069W, strain VPS5, active compounds read low 0.994 | S. cerevisiae deletion strains, locus YOR070C, strain gyp1, active compounds read low 1 | S. cerevisiae deletion strains, locus YOR080W, strain dia2, active compounds read low 0.984 | S. cerevisiae deletion strains, locus YOR083W, strain WHI5, active compounds read low 0.987 | S. cerevisiae deletion strains, locus YOR106W, strain vam3, active compounds read low 0.947 | S. cerevisiae deletion strains, locus YOR136W, strain idh2, active compounds read low 0.997 | S. cerevisiae deletion strains, locus YOR144C, strain elg1, active compounds read low 0.987 | S. cerevisiae deletion strains, locus YOR184W, strain ser1, active compounds read low 0.984 | S. cerevisiae deletion strains, locus YOR231W, strain MKK1, active compounds read low 1 | S. cerevisiae deletion strains, locus YOR265W, strain rbl2, active compounds read low 1.01 | S. cerevisiae deletion strains, locus YOR290C, strain snf2, active compounds read low 0.997 | S. cerevisiae deletion strains, locus YOR316C, strain cot1, active compounds read low 0.967 | S. cerevisiae deletion strains, locus YPL051W, strain arl3, active compounds read low 1.01 | S. cerevisiae deletion strains, locus YPL055C, strain LGE1, active compounds read low 0.964 | S. cerevisiae deletion strains, locus YPL078C, strain atp4, active compounds read low 0.999 | S. cerevisiae deletion strains, locus YPL106C, strain sse1, active compounds read low 0.984 | S. cerevisiae deletion strains, locus YPL240C, strain hsp82, active compounds read low 0.999 | S. cerevisiae deletion strains, locus YPL241C, strain CIN2, active compounds read low 0.985 | S. cerevisiae deletion strains, locus YPL256C, strain CLN2, active compounds read low 1.01 | S. cerevisiae deletion strains, locus YPR119W, strain clb2, active compounds read low 0.983 | S. cerevisiae deletion strains, locus YPR141C, strain kar3, active compounds read low 0.951 | S. cerevisiae deletion strains, locus YPR163C, strain tif3, active compounds read low 0.99 | S. cerevisiae deletion strains, locus YPR167C, strain met16, active compounds read low 0.984 | S. cerevisiae deletion strains, strain wtn01, active compounds read low 0.977 | S. cerevisiae strains, strain wild type, active compounds read low 0.985
